Screening data: PubChem, several laboratories
TWEAK Fn14 block: TWEAK-Fn14 signaling inhibition. TWEAK-stimulated Fn14 reporter cells, luciferase luminescence, 8 h. inhibition, % at 10 µM. hit rate 2% among 360,000; in the data active = inhibition above about 50%
LMP1 NFkB inh: reduces LMP1-driven NF-kappaB luciferase signal | hit rate 0.69% among 350,000 | LMP1-induced NF-kappaB luciferase reporter cells, luminescence | inhibition, % at 12.5 µM; in the data active = inhibition above about 41%;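 note: 0% = neutral control wells and 100% = reference inhibitor control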
TROY NFkB inh: blocks TROY-dependent signaling in reporter cells. hit rate 0.98% among 360,000. AID 1347056. inhibition, % at 10 µM. Q293 LMP1-TROYcd NF-kB luciferase reporter, 4 h;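 active = compounds whose plate-normalised and pattern-corrected inhibition of the luciferase reporter signal at the single screening dose is 50% or more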
PAX8 reporter: lowers PAX8-driven luciferase in RMG-I cells. RMG-I TPO-luciferase reporter, SteadyGlo, 24 h. inhibition, % at 12.6 µM. hit rate 1.2% among 360,000. AID 652154;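 active = mean replicate inhibition at least 60% with every replicate also reaching 60%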;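 note: luciferase light reporting Pax8 driven TPO promoter activity; plate controls were median of neutral control wells for no effect and mitoxantrone controls for full effect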
LGR2 inh: Drosophila LGR2 receptor signaling inhibition; inhibition, % at 9.99 µM; hit rate 0.35% among 380,000; HEK293 LGR2, CRE-luciferase, bursicon-stimulated, 4 h; AID 720647;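 active = drop in luminescence signal, shown as inhibition above about 50% in the replicate tests, limit read from the data, passing the limit was not always enough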;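 note: agonist challenge used bursicon conditioned medium at about half maximal strength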
EWS-Fli block: EWS/Fli transcriptional activity inhibition; A673 NR0B1-luciferase reporter, viability-normalised; inhibition, % at 12.6 µM; hit rate 0.67% among 350,000;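 active = mean inhibition of at least 50% after viability correction, with every replicate also passing that limit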;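 note: firefly luciferase signal divided by Alamar Blue viability fluorescence both relative to DMSO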
The depositor's hits bear a star; / = not tested or not shown. The list is not random: actives were taken first. Their share in the collection is about 3.1%.

SMILES	TWEAK Fn14 block	LMP1 NFkB inh	TROY NFkB inh	PAX8 reporter	LGR2 inh	EWS-Fli block
O=C(C[C@@H]1C=C[C@H](NC(=O)Nc2ccccc2F)[C@H](CO)O1)NCc1ccc(Cl)cc1	/	/	/	14	-6	-1
O=C(C(=O)N(Cc1ccccc1)Cc1ccccc1)c1c(-c2ccccc2)[nH]c2ccccc12	52*	-3	17	88*	11	5
O=C(NCCC1CCCCN1S(=O)(=O)c1ccc(Cl)cc1)C(=O)NCc1ccncc1 (stereo unspecified)	5	8	-3	97*	-2	11
C[C@H]1CCCCO[C@H](CN(C)Cc2ccncc2)[C@@H](C)CN([C@@H](C)CO)C(=O)c2cc(NC(=O)CCCN(C)C)ccc2O1	/	/	/	-16	4	3
C[C@H]1CN([C@@H](C)CO)C(=O)c2cc(NC(=O)C3CC3)ccc2O[C@H]1CN(C)C(=O)Nc1cccc2ccccc12	/	/	/	/	12	16
CCCNC(=O)[C@H]1[C@H](CO)[C@H]2Cn3c(ccc(-c4ccccc4F)c3=O)[C@H]2N1CCC	/	/	/	/	10	-7
Cc1ccc2nc3n(c(=O)c2c1)-c1cc2ccccc2cc1C(=O)NC3Cc1ccccc1 (stereo unspecified)	23	11	11	55	9	50
CCN(CC)CCOc1c(Br)ccc2c1sc1nc3n(c(=O)c12)CCC3	-30	-28	-35	-34	/	/
O=C(Cc1cccc(C(F)(F)F)c1)OCC(=O)N1CCN(S(=O)(=O)c2ccc(Cl)cc2)CC1	-22	-7	2	9	-2	16
O=C(Cc1ccccc1F)Nc1nc(-c2ccc(F)c(F)c2)cs1	23	-23	72*	-35	-48	-93
Cc1noc(C)c1NC(=O)Nc1ccc2c(c1)C(=O)N([C@H](C)CO)C[C@H](C)[C@@H](CN(C)S(=O)(=O)c1ccccc1)OCCCC[C@H](C)O2	/	/	/	-4	27	4
CCN(CC(=O)NCc1cccs1)C(=O)c1ccc(C)o1	4	-4	-5	9	-4	1
C=CC[C@@H](CC(=O)N(CCO)Cc1ccccc1)C(=O)N[C@@H](COC(=O)[C@@H](CC=C)Cc1ccc(F)cc1)Cc1ccccc1	58*	0	42	43	47	2
CCn1c(C)c(C2=CCN(S(=O)(=O)c3ccccc3)CC2)c2ccccc21	22	-4	2	12	4	/
COC(=O)C1=NNC(C(=O)OC)C1c1ccccc1 (stereo unspecified)	17	84*	-12	-6	-7	1
COc1ccc(NC(=O)N(C)C[C@@H]2Oc3ccc(NC(=O)CCCCCC(=O)Nc4ccccc4N)cc3C(=O)N([C@H](C)CO)C[C@@H]2C)cc1	/	/	/	-38	3	5
Cc1cc(C)c2nc(C)cc(Nc3ccc(C(=O)NCCO)cc3)c2c1	-19	-7	-27	5	4	7
Cc1cccc(Nc2nc(Cl)ncc2F)c1C	2	53*	-3	18	2	3
CO[C@@H]1CN(C)C(=O)c2ccc(NS(=O)(=O)c3cn(C)cn3)cc2OC[C@@H](C)N(CC2CC2)C[C@H]1C	/	/	/	-7	15	3
Clc1ccc(Nc2ncnc3ccc(Br)cc23)cc1	74*	36	35	/	33	/
CC(C)(C)c1cc(C(=O)Nc2ccc(F)cc2)n(Cc2ccc(F)cc2)n1	18	-4	63*	7	/	15
CS(=O)(=O)Nc1ccc2c(c1)[C@@H]1C[C@@H](CC(=O)NCc3ccc(Oc4ccccc4)cc3)O[C@H](CO)[C@@H]1O2	/	/	/	31	-12	53*
CO[C@@H]1CN(C)C(=O)c2cc(NS(=O)(=O)c3cccc(F)c3)ccc2OC[C@H](C)NC[C@@H]1C	/	/	/	6	1	2
O=C(CN(C1CCCCC1)S(=O)(=O)c1ccc(Br)cc1)NCc1cccnc1	6	1	-9	-2	33	0
COc1ccc(C(=O)NCCN2CCOCC2)cc1[N+](=O)[O-]	0	80*	6	-16	3	8
SMILES	TWEAK Fn14 block	LMP1 NFkB inh	TROY NFkB inh	PAX8 reporter	LGR2 inh	EWS-Fli block
O=C(CC(F)(F)F)N1C[C@@H]2[C@H](c3ccccc31)[C@@H](CO)N2CC1CCCCC1	/	/	/	38	-12	13
Cc1noc(C)c1S(=O)(=O)Nc1ccc2c(c1)C(=O)N([C@@H](C)CO)C[C@@H](C)[C@H](CN(C)S(=O)(=O)c1ccc(Cl)cc1)OCCCC[C@@H](C)O2	/	/	/	36	3	12
CCCC(=O)N(C1CC(C)C(C#N)(C#N)C1(C#N)C#N)N(C)C (stereo unspecified)	5	28	28	68*	-19	14
CC(=O)Nc1cccc(C(=O)/C=C/c2ccc[nH]2)c1	8	6	-18	-95	-8	-19
CCn1c2c(c(=N)c3c1CCC3)CCC2	-2	-7	-18	13	-8	13
CC(=O)NCN1CCN(CNC(C)=O)CC1	74*	4	-1	/	/	/
COc1ccc(-c2csc3ncnc(NCCN4CCOCC4)c23)cc1	45	46*	43	/	/	/
CC(C)(C)CNC(=O)C1(C)CCN1C(=O)Cc1ccc(-c2ccccc2)cc1 (stereo unspecified)	67*	/	6	15	16	19
Cc1ccc(S(=O)(=O)CCC(=O)c2ccc(O)cc2O)cc1	7	10	1	97*	/	/
N#C/C(=C/c1ccc(CNS(=O)(=O)c2ccccc2)o1)C(N)=O	69*	0	-6	7	1	/
O=C(Nc1ccc(F)cc1)N1C[C@@H]2[C@H](c3ccccc31)[C@H](CO)N2C(=O)c1ccccc1	/	/	/	-2	1	-14
O=C(NC(=S)Nc1ccc(N2CCOCC2)cc1)c1ccc2c(c1)OCCO2	51*	2	60*	-54	-18	/
O=C(O)CN1C(=O)/C(=C\c2cc(Br)ccc2OCc2ccc(Cl)cc2Cl)SC1=S	3	-2	87*	/	2	/
Cc1cc(C)cc(Nc2nc3c([nH]2)c(=O)n(C)c(=O)n3C)c1	28	-2	21	-2	1	-15
CCOC(=O)c1csc(Nc2nc3ccc(F)cc3s2)n1	105*	-16	-23	-40	/	/
COc1ccccc1CNC(=O)CCc1cn(C)c2ccccc12	-3	74*	-10	12	-11	-11
CC1=CN2C(=N)/C(=C/c3ccco3)C(=O)N=C2S1	81*	-35	40	-82	40	-31
